# Rango complex inh = Rango-importin beta binding inhibition | Rango CFP/YFP FRET sensor + importin beta, 45 min | Potency, µM (titrated, usually from 92.2 µM), for inactives: at the top dose inhibition of complex formation | 340,000 tested, 0.031% active | AID 540263;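 note: 0% = DMSO wells and 100% = buffer wells lacking importin beta; nearly all actives have a fitted effect of over 15% in size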
#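 Inhibition scored from the CFP 486 nm/YFP 530 nm FRET ratio 45 min after adding 0.125 microM importin beta to 50 nM Rango biosensor preincubated 5 min with compound (room temperature, PBS with DTT, Tween-20, BSA). No-importin wells as positive control.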
# TDP1 inh = inhibitors of human tyrosyl-DNA phosphodiesterase TDP1; Q9NUW8; recombinant TDP1, AlphaScreen DNA substrate cleavage; Potency, µM (doses to about 130 µM), for the others: top-dose activity change, negative = inhibition, actives largely listed as inhibitors; 350,000 tested, 0.28% active; active = well fitted curve in the direction sought with a large enough effect; inconclusive = small, poorly fitted or top-dose-only effect, or another doubt; inactive = no such curve, though single readings can be large; an effect the other way counts as inactive or inconclusive; note: % is set by controls: 0 for no effect and ±100 for the full control effect; nearly all actives have a fitted effect of over 40% in size
#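 Steps: enzyme plus compound, 15 min RT; add biotin/phosphotyrosine-FITC oligonucleotide (15 nM final), react 5 min; add donor/acceptor beads (10 ug/ml final), 10 min; read AlphaScreen. Tdp1 at 1 nM final.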
# ClpP mod = qHTS Assay for Activators of ClpP; ATP-dependent Clp protease proteolytic subunit (Bacillus subtilis (strain 168)), P80244; purified B. subtilis ClpP, FRET peptide cleavage, 20 min; Potency, µM (doses to about 57.5 µM), inactives show at the top dose activity change, negative = active; 340,000 tested, 1.9% active; AID 651965, 2013; active = well fitted falling curve with a large enough effect; inconclusive = small, poorly fitted or top-dose-only effect; inactive = no such curve, though single readings can be large or run the other way; note: the source files actives as falling curves though it sought activators and does not explain the sign; nearly all actives have a fitted effect of over 65% in size
# Target sequence (P80244 whole entry, looked up): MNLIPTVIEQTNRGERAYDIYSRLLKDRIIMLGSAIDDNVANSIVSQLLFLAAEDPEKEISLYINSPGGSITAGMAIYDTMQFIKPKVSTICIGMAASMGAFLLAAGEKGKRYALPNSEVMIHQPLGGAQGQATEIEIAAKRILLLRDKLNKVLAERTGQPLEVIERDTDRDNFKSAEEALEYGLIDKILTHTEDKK
#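 FRET quenching reversal measured ClpP activation: 10 microg/mL B. subtilis ClpP at pH 8 with the FRET-FV decapeptide, read at 430 nm after 320 nm excitation. The 20-min minus 0-min signal was scaled between DMSO/no-enzyme wells and ADEP (5.8 microM final).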
# TSG101-PTAP inh = blocks PTAP/TSG101 interaction to inhibit HIV-1 budding | Potency, µM (top dose mostly 115 µM), without a hit: at the highest dose activity change, negative = inhibition, hits mostly inhibitors | Q99816 | 340,000 tested, under 10 active | Fluorescence polarization, FITC-PTAP peptide / Tsg101 binding | AID 493005; active = well fitted inhibition curve with a large enough effect in the main read-out, with a control signal flat, not every such curve was filed as active; inconclusive = small, poorly fitted or top-dose-only effect, or effect the other way, or a change in a side signal; inactive = no such curve, though single readings can be large or run the other way; note: % of control where 0% means no effect
# Target sequence (Q99816 whole entry, looked up): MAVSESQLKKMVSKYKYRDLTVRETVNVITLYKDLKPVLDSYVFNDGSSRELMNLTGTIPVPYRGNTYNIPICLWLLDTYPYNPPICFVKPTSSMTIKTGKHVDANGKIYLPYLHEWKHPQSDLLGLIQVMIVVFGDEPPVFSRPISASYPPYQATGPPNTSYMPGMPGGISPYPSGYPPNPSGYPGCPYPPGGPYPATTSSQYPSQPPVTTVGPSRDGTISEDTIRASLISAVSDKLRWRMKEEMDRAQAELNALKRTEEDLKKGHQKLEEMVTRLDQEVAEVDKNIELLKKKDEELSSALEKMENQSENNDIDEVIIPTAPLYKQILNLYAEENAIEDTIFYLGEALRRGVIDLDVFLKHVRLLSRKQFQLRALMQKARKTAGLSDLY
#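 Steps: Tsg101 binding domain dispensed (10 uM final), compounds pinned in DMSO, FITC-labeled PTAP-motif peptide added (50 nM final); after 20 min binding at room temperature, polarization measured.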
# 12-LOX inh = inhibitors of human 12S-lipoxygenase ALOX12. P18054. purified 12hLO, xylenol orange hydroperoxide absorbance. Potency, µM (titrated, usually from 108 µM), inactives show top-dose activity change, negative = inhibition, actives largely listed as inhibitors. 580,000 tested, 1.1% active. AID 1671190; active = well fitted curve in the direction sought with a large enough effect; inconclusive = small, poorly fitted or top-dose-only effect, or another doubt; inactive = no such curve, though single readings can be large; an effect the other way counts as inactive or inconclusive; note: % is set by controls: 0 for no effect and ±100 for the full control effect
#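 Purified human 12hLO (150 nM final) in 25 mM Hepes, 0.01% Triton X-100, pH 7.0 was preincubated 15 min at room temperature with compound. Then 40 uM arachidonic acid was added, 30 min. Hydroperoxide was read by Fe-XO absorbance ratio 573/405 nm.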
# Rango release inh = inhibitors of RanGTP-induced Rango-importin beta complex dissociation; O95149+P62826; Biochemical FRET Rango-importin beta, RanGTP-induced dissociation; Potency, µM (titrated, usually from 46.1 µM), without a hit: at the highest dose activity change, negative = inhibition; 340,000 tested, 0.071% active; note: % of control where 0% means no effect; nearly all actives have a fitted effect of over 45% in size
#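 Two FRET readings bracket the reaction: one 5 min after compound meets Rango–importin beta, another 45 min after RanGTP-RCC1 (0.6 uM Ran, 0.2 uM RCC1, 2 mM GTP) is added. Only the second defines inhibition.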
# The depositor's hits bear a star; ? = inconclusive; nt = no result given; [ ] = remark or other dose. In the library only some 2.4% were active in any assay of this set; here they are far more common. Unless noted, calls come from the whole dose curve. Potency is the fitted concentration of half-maximal effect.
SMILES,Rango complex inh,TDP1 inh,ClpP mod,TSG101-PTAP inh,12-LOX inh,Rango release inh
O=C1COc2ccc(N3CCOCC3)nc2CN1Cc1ccccc1F,nt,nt,nt,nt,14%[176 µM],nt
N#Cc1c(SCC(=O)Nc2nc3ccc(Br)cc3s2)sc2c(O)cc(=O)[nH]c12,?,nt,-3%,?,16µM*,-12%
CCC(NC(=O)Cc1ccc2c(c1)CCC2)c1ccc(Br)cc1 (configuration not stated),nt,nt,nt,nt,29%,nt
Cc1ccc(-c2ccc3nnc(CNC(=O)C4CCCCC4)n3n2)cc1C,nt,nt,nt,nt,14%,nt
Cc1ccc2nc(N3C(=O)C(O)=C(C(=O)c4ccco4)C3c3ccc(C)o3)sc2c1 (configuration not stated),?,13%,nt,3%,?,-19%
CCCc1n[nH]c2c1C(=O)CC(C)(C)C2,3%,2%,-1%,-4%,-10%,1%
Cc1ccc(CNS(=O)(=O)c2c(C)nc3sc(C)cn3c2=O)cc1,nt,3%,28µM*,nt,-17%,nt
CCOP(=O)(OCC)c1nc(-c2ccc([N+](=O)[O-])cc2)oc1NCc1ccc(C)cc1,nt,nt,nt,nt,10µM*,nt
CCOc1ccc2nc(NCCNC(=O)c3cc(OC)c(OC)c(OC)c3)c(C#N)cc2c1,4%,nt,-6%,-2%,6%,?
COc1ccc(-c2cc(C(=O)N3CC(C)CC(C)C3)c3ccccc3n2)cc1 (configuration not stated),0%,2%,28µM*,-11%,?,-13%
CCCS(=O)(=O)c1c(S(=O)(=O)CCC)c2c(N)cccn2c1C(=O)c1ccc(Br)cc1,7%,7%,1%,0%,6.3µM*,-12%
CCOC(=O)C1CCN(C(=O)CN2C(=O)c3cccnc3Oc3ccccc32)CC1,0%,1%,-4%,-9%,3%,-13%
N#Cc1cccc(CN2CC[C@@H]3OCC(=O)N(c4ccccc4)[C@H]3CC2)c1,nt,nt,nt,nt,-1%[176 µM],nt
CN(C)CCCn1c(=S)[nH]c2sc3c(c2c1=O)CCCC3,-1%,-3%[0.0935 µM],nt,1%,14µM*,-10%
c1ccc2[nH]cnc2c1,?,1%,-2%,-3%,-9%,14%
CN1C[C@@H](NC(=O)CC(C)(C)CC(=O)O)C[C@H]1c1nc(-c2ccccc2)no1,nt,nt,nt,nt,126µM*,nt
Cn1nnnc1SCC1=C(C(=O)O)N2C(=O)[C@@H](NC(=O)[C@H](O)c3ccccc3)[C@H]2SC1,-4%,16µM*,-6%,-1%,nt,-8%
O=C(O)CCc1nn2c3ccccc3n(CCN3CCCCC3)c2nc1=O,2%,0%,28µM*,0%,-15%,-16%
OC(c1ccccc1)(c1ccccc1)C1CCN(CCCOc2cc(F)cc(F)c2)CC1,nt,nt,nt,nt,-25%,nt
COc1ccc(/C=N/NC(=O)c2nn(-c3ccccc3)c(=O)c3c(N)scc23)cc1,?,nt,3%,-5%,?,23%
Cc1noc2c(NCc3ccccc3)cc(-c3cccnc3)nc12,nt,nt,nt,nt,0%[176 µM],nt
CSc1nc(-c2ccccc2)cc(C)c1C#N,7%,0%,nt,-3%,35%,3%
COCCn1cc(C(=O)N2CCC(C)CC2)c2c3ccccc3n(C)c2c1=O,3%,6%,16µM*,-7%,-2%,-3%
Cc1cc(O)c2c(C)c(CC(=O)NCCc3cccc(F)c3)c(=O)oc2c1,nt,nt,nt,nt,28µM*,nt
COC(=O)C1=C(C)N(Cc2ccc(Br)cc2)C(=S)NC1c1ccccc1 (configuration not stated),nt,nt,nt,nt,40µM*,nt
SMILES,Rango complex inh,TDP1 inh,ClpP mod,TSG101-PTAP inh,12-LOX inh,Rango release inh
Cc1cccn2c(=O)c(C(=O)NC3CCCCC3C)c(O)nc12 (configuration not stated),-4%,0%,28µM*,-3%,-1%,25%
CCn1ncc(N2CCC(NC(=O)C(C)C)CC2)cc1=O,nt,nt,nt,nt,46%,nt
CCOC(=O)c1[nH]c2ccc(C)cc2c1NC(=O)CN1CCCCC1,0%,-1%,32µM*,6%,-3%,40%
CCOC(=O)C1CCN(S(=O)(=O)c2cccc(-c3cn4cc(Cl)ccc4n3)c2)CC1,3%,1%,?,0%,0%,4%
CC(=O)N1C[C@@H](CN(C)C)[C@H](NC(=O)Cc2ccc(OC(F)(F)F)cc2)C1,nt,nt,nt,nt,19%,nt
CCOC(=O)Nc1nnc(-c2cccc(OC)c2)s1,-1%,7%,7%,0%,86%[57.4 µM],-14%
CCOC(=O)C(Sc1cc(-c2ccccc2)nc2ncnn12)C(C)=O (configuration not stated),?,nt,-3%,0%,173%,12µM*
O=C(O)C(c1c[nH]c2ccc(Cl)cc12)N1CCN(c2ccc(F)cc2)CC1 (configuration not stated),nt,nt,nt,nt,-7%,nt
C=CCc1ccccc1OCC(O)CN1CCN(c2ccc(OC)cc2)CC1 (configuration not stated),5%,11%,-2%,-2%,0%,-12%
CCOC(=O)c1c(C)c(CCC(=O)NCCN2CCCCC2)c(C)n1C,nt,nt,nt,nt,7%,nt
O=c1cnc(-c2ccc(Cl)cc2)cn1O,-5%,4%,4%,-6%,50µM*,-13%
CC(=O)NS(=O)(=O)c1ccc(NC(=O)C(C)Oc2cccc(Cl)c2)cc1 (configuration not stated),nt,nt,nt,nt,13%,nt
COc1ccccc1NC(=S)N1CCc2cc(OC)c(OC)cc2C1,-2%,3%,-3%,-2%,9%,1%
CCc1sc(C(=O)OCC(=O)Nc2cc(C)on2)cc1C,nt,nt,nt,nt,27%,nt
C(=C\c1nccc2c1[nH]c1ccccc12)/c1ccccc1,?,1%,4%,-1%,0%,16µM*
Cc1cccc(NNC(=O)C(=O)NNc2cccc(C)c2)c1,-3%,0%,2%,-2%,1.4µM*,1%
COc1ccc(C(=O)Nc2oc3ccccc3c(=O)c2-c2ccc(OC)cc2)cc1,nt,nt,nt,nt,-21%,nt
Cc1ccc(N/N=C/c2cccnc2)cc1,2%,-2%,-2%,0%,40µM*,6%
Cc1cccc(Nc2ncc(Cc3ccccc3C)s2)n1,nt,nt,nt,nt,12%,nt
Cc1c(Cl)cccc1NC(=O)CSc1nnc2[nH]c(=O)c(Cc3ccccc3)nn12,nt,nt,nt,nt,3%,nt
CN(C)S(=O)(=O)c1cccc(NC(=S)N/N=C/c2cc(Br)ccc2O)c1,?,nt,nt,-8%,28µM*,?
COc1ccc(C2Cn3cnc(C(=O)N4CCC(C(=O)NCC5CC5)CC4)c3CO2)cc1 (configuration not stated),nt,nt,nt,nt,23%,nt
Cc1ccc(CN(C)C(=O)C2CCCN(C3CCN(Cc4cccnc4)CC3)C2)o1 (configuration not stated),nt,nt,nt,nt,16%,nt
Cc1cn2nc(N)c3ccccc3c2n1,3%,-2%,28µM*,-2%,1%,-3%

# Compound activity (PubChem)
